Target: CLDN9
Experiment: pooled miR-30 sensor sort-seq; sequence = guide strand
Details: shRNA
Further: reference of the scale not given here.

| Sequence | sensor-assay potency score (higher = more potent) |
| --- | --- |
| TAGCCCAGCCGAGGTCCGCGGG | -1.28 |
| TTCGTCCTCCACACACGTGGTA | -0.498 |
| TTTGGAGCCAACGAGCTGCTGC | -0.374 |
| ATGATGGCGTGCGCCGTCCAGC | -1.9 |
| TCGTCCTCCACACACGTGGTAC | -1.58 |
| ATGAGCACCAGGATGCCGGCGA | -0.538 |
| TTGTAGAAGTCCTGGATGATGG | -1.14 |
| TTGTCCAGTCCAGATGCACCCG | -0.545 |
| TCCACACACGTGGTACACTGGG | -1.23 |
| TTGCACTGCATCTGGCCCGTGC | -0.338 |
| TAGAAGTCCTGGATGATGGCGT | 0.302 |

Target: CLEC9A
Experiment: as above
Details: shRNA

| Sequence | sensor-assay potency score (higher = more potent) |
| --- | --- |
| TTGGAAGACAGACATTTCTGGT | -0.439 |
| TAGCTGACTGGGATCTCTCTGC | -0.395 |
| TAAACAATTCTCTTGACTGGTG | -0.135 |
| TTGGATGAGTTTTTCTTGCTGC | 0.744 |

From the OligoGym collection
